Results published in PubChem BioAssay (NCATS).
Results filed as inconclusive are left out. Activity calls are given as the source filed them. Unless noted, the call rests on the fitted dose curve; in most records, active means well fitted curve in the direction sought with a large enough effect; inconclusive means small, poorly fitted or top-dose-only effect, or another doubt; inactive means no such curve, though single readings can be large; an effect the other way counts as inactive or inconclusive.

Assays:
[1] = target: Lysosomal acid glucosylceramidase (Homo sapiens) (UniProt P04062); experiment: Glucocerebrosidase-p2 (AID 348; in the data active means potency below about 10 µM; further: potency means the concentration at half of the fitted maximal effect); settings: purified GBA, blue fluorogenic substrate, 40 min
Method in brief: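 Normal human glucocerebrosidase (0.2 nM) with blue fluorogenic substrate (80 uM final) in citrate/phosphate pH 5.9 with 10mM sodium taurocholate, 0.01% tween-20; 40 min RT, NaOH/glycine stop; fluorescence Ex 365/Em 440; AC50 from a titration from 0.6 nM upwards.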

[2] = AP1 Signaling Pathway (AID 357; active means well fitted curve in either direction with a large enough effect, not every such curve was filed as active;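 further: ME-180 reporter cells stimulated with EGF at its EC50 level; on the % scale 0 is the no-effect control and ±100 the full control effect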); settings: ME-180 AP-1-bla reporter, EGF-induced, beta-lactamase ratio, 5 h; at 7.69 µM (top of the series) unless noted
Method in brief: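 Beta-lactamase reporter under AP-1 response element, ME-180 background. Stimulus: EC50 EGF. Compound exposure 5 h, 37 °C. Detection: CCF4, 2.5 h RT, 460/530 nm. Values: AC50 from titration.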

[3] = target: Cytochrome P450 1A2 (Homo sapiens) (UniProt P05177); experiment: p450-cyp1a2 (AID 410; calls by dose curve; further: potency means the concentration at half of the fitted maximal effect); settings: recombinant CYP1A2, luciferin-ME demethylation, luminescence; series mostly up to 57 µM
Method in brief: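 Luminescent demethylation readout: Luciferin-ME (100uM, equal to Km) turned over by 20nM CYP1A2 for 60 min at room temperature after NADPH regeneration addition, following 10 min compound preincubation. Normalization used 57 uM furafylline as full inhibition.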

[4] = Stat Signaling Pathway (AID 446; active means well fitted curve in either direction with a large enough effect, not every such curve was filed as active;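 further: ME-180 cervical cancer cells given 40 pM IL-6 alongside compound; SIE-controlled beta-lactamase reporter measured as 460/530 nm FRET emission ratio; on the % scale 0 is the no-effect control and ±100 the full control effect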); settings: ME-180 SIE beta-lactamase reporter, IL-6 stimulated, 5 h; at 7.69 µM (top of the series) unless noted
Method in brief: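 Compound effects on IL-6-induced STAT reporter activity were measured in ME-180 cells. After overnight culture, cells were co-treated with 40 pM IL-6 for 5 hrs before beta-lactamase substrate loading at room temperature.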

[5] = target: Glucocorticoid receptor (Homo sapiens) (UniProt P04150); experiment: GR-GFP Redistribution (AID 450;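 active means compounds whose dose series gives a full or clear partial fitted curve of increased nuclear translocation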; further: potency means the concentration at half of the fitted maximal effect); settings: U2OS GR-GFP nuclear translocation, laser cytometry, 2 h
[6] = target: Glucocorticoid receptor (Homo sapiens) (UniProt P04150); experiment: GR-EFC Redistribution (AID 451; calls by dose curve; further: potency means the concentration at half of the fitted maximal effect); settings: CHO-K1 GR-EFC translocation, beta-gal luminescence, 2 h
Method in brief: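 Translocation of GR-ED fusion to nuclear EA restores b-gal, read by luminescence after 1 h room-temperature detection. Engineered CHO-K1 biosensor cells, 1,000/well, exposed 2 h at 37 C to titrations up to 46 uM final.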

[7] = target: Mitogen-activated protein kinase 10 (Mus musculus) (UniProt Q61831); experiment: JNK3 AlphaScreen Assay (AID 530; active means well fitted curve in either direction with a large enough effect, not every such curve was filed as active;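 further: kinase came from lysate of stimulated human HepG2 cells; signal reports phosphorylation of biotinylated GST-cJun 1-79 at Ser73 with 10 µM ATP; on the % scale 0 is the no-effect control and ±100 the full control effect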); settings: JNK3 lysate, c-Jun phosphorylation; series mostly up to 57.1 µM
Method in brief: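 qHTS titrations with 15 min compound pre-incubation before adding ATP (10 uM final). Read-out: AlphaScreen of Ser73-phosphorylated biotin-GST-cJun using HepG2 lysate JNK3 activated by IL-1β and TNFα.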

[8] = target: Cytochrome P450 3A4 (Homo sapiens) (UniProt P08684); experiment: qHTS Assay for Activators of Cytochrome P450 3A4 (AID 885); settings: recombinant CYP3A4, Luciferin-PPXE luminescence, 60 min; series mostly up to 57.1 µM; further: nearly all actives have a fitted effect of over 65% in size
Method in brief: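 CYP3A4 activity: Luciferin-PPXE O-dealkylation, 25uM substrate, 200mM KPO4, RT throughout. Read-out is luciferase luminescence; higher values reflect activation.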

[9] = target: Dual specificity protein kinase CLK4 (Homo sapiens) (UniProt Q9HAZ1); experiment: qHTS Assay for Inhibitors of CDC-like Kinase 4 (Kinase-Glo Assay) (AID 1770); settings: recombinant Clk4, Kinase-Glo ATP depletion luminescence; series mostly up to 66.7 µM; further: nearly all actives have a fitted effect of over 65% in size; further: potency means the concentration at half of the fitted maximal effect
Method in brief: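 Luminescent ATP-depletion read-out (Kinase-Glo) after 4.5 h room-temperature reaction of Clk4 (25 nM final) with RS peptide (100 uM) and ATP (1 uM), pH 7.5 Tris buffer with MgCl2 and DTT.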

[10] = target: Dual specificity protein kinase CLK4 (Homo sapiens) (UniProt Q9HAZ1); experiment: qHTS Assay for Inhibitors of CDC-like Kinase 4 (ADP-Glo Assay) (AID 1771); settings: recombinant CLK4, ADP-Glo luminescence; series mostly up to 80 µM; further: nearly all actives have a fitted effect of over 70% in size; further: potency means the concentration at half of the fitted maximal effect
Method in brief: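 ADP production was read by ADP-Glo luminescence after residual ATP depletion, following 1 h room-temperature reaction of 25 nM Clk4, 1 uM ATP and 100 uM RS peptide with MgCl2, EGTA, DTT and Triton X-100.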

[11] = target: Dual specificity protein kinase CLK4 (Homo sapiens) (UniProt Q9HAZ1); experiment: qHTS Assay for Inhibitors of CDC-like Kinase 4 (ADP-FP Assay) (AID 1795); settings: Transcreener ADP fluorescence polarization; series mostly up to 50 µM; further: nearly all actives have a fitted effect of over 60% in size; further: potency means the concentration at half of the fitted maximal effect
Method in brief: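 Kinase activity was measured as ADP production using Transcreener orange tracer (4 nM) and ADP antibody (1 ug/mL) fluorescence polarization, with ADP calculated from a calibration curve. The 1 h reaction contained 6.25 nM Clk4, 1 uM ATP and 100 uM RS peptide at pH 7.5 with Mg2+.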

[12] = target: Ubiquitin carboxyl-terminal hydrolase 1 (Homo sapiens) (UniProt O94782); experiment: Inhibitors of USP1/UAF1: Pilot qHTS (AID 504865); settings: purified USP1/UAF1, Ub-rhodamine cleavage fluorescence; series mostly up to 54.9 µM;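 further: rhodamine fluorescence freed from ubiquitin-rhodamine substrate followed over time; top concentration of the series differs between compounds; on the % scale 0 is the no-effect control and ±100 the full control effect; nearly all actives have a fitted effect of over 35% in size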
Method in brief: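 Deubiquitinase activity followed as kinetic rhodamine fluorescence release from 150 nM Ub-Rho. 1 nM USP1/UAF1 with compound, after 15 min room-temperature preincubation, in HEPES pH 7.8 buffer containing TCEP, EDTA, BSA and Tween-20.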

[13] = Primary qHTS for small molecule stabilizers of the endoplasmic reticulum resident proteome: Secreted ER Calcium Modulated Protein (SERCaMP) assay (AID 1508630); settings: SH-SY5Y GLuc-SERCaMP (Gaussia luciferase released on ER calcium loss) secretion, thapsigargin, luminescence; series mostly up to 38.4 µM; further: on the % scale 0 is the no-effect control and ±100 the full control effect
Method in brief: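 The SH-SY5Y reporter protocol was run at 3 concentrations up to 38.3 uM (primary) or 11 concentrations (follow-up): 16 h compound, 100 nM thapsigargin for 4 h, then extracellular luciferase luminescence.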

[14] = NFAT Signaling Pathway (AID 444; active means well fitted curve in either direction with a large enough effect, not every such curve was filed as active); settings: Jurkat NFAT-bla M1, carbachol, beta-lactamase ratio, 5 h; at 7.69 µM (top of the series) unless noted
Method in brief: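 Read-out: CCF4 FRET ratio (460 nm/530 nm) after 1 h RT dye loading, used for %activity and AC50 from titration series. Cells: Jurkat NFAT-β-lactamase/M1 line, treated with compound plus 1 uM carbachol for 5 h, 37 °C.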

[15] = target: 3',5'-cyclic-AMP phosphodiesterase 4B (Homo sapiens) (UniProt Q07343); experiment: qHTS Assay for Inhibitors of PDE-IV (AID 607; active means well fitted activation curve with a large enough effect in the main read-out, with a control signal flat, not every such curve was filed as active; further: % of control where 0% means no effect); settings: HEK293 ACTOne CNG channel cells, membrane potential fluorescence; series mostly up to 22.9 µM
Method in brief: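 ACTOne HEK293 cells carry a modified cAMP-gated CNG channel and express endogenous PDE4; plated 1000 cells/well, compounds up to 22.9 uM final. Membrane-potential dye fluorescence (ex 535/em 590) was read; parental cells received 10 uM forskolin + 100 uM RO 20-1724.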

[16] = target: Cytochrome P450 2C19 (Homo sapiens) (UniProt P33261); experiment: qHTS Assay for Inhibitors and Substrates of Cytochrome P450 2C19 (AID 899); settings: recombinant CYP2C19, luciferin-H EGE luminescence; series mostly up to 57.1 µM; further: potency means the concentration at half of the fitted maximal effect; nearly all actives have a fitted effect of over 60% in size
Method in brief: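 5nM enzyme + 10uM Luciferin-H EGE (=KM), 50mM KPO4; cpd pin-transferred, 10 min 37C; NADPH regen, 60 min 37C; stopped w/ luciferin detection reagent, 20 min; luminescence. Normalized to 57uM ketoconazole (AC100).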

[17] = target: Cytochrome P450 3A4 (Homo sapiens) (UniProt P08684); experiment: qHTS Assay for Inhibitors and Substrates of Cytochrome P450 3A4 (AID 884); settings: recombinant CYP3A4, Luciferin-PPXE luminescence; series mostly up to 57.1 µM; further: on the % scale 0 is the no-effect control and ±100 the full control effect; nearly all actives have a fitted effect of over 50% in size
Method in brief: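 Luminescent readout of luciferin produced by CYP3A4 (20 nM) dealkylation of Luciferin-PPXE, 25 uM (its KM). NADPH-driven reaction ran 60 min at RT after 10 min compound preincubation; data scaled to 57 uM ketoconazole as 100% inhibition.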

[18] = qHTS Assay for Identification of Small Molecule Agonists for Hypoxia Response Element Signaling Pathway (AID 914; active means well fitted activation curve with a large enough effect in the signal ratio, with a control signal flat, not every such curve was filed as active; the % refers to the signal ratio; further: potency means the concentration at half of the fitted maximal effect); settings: ME-180 (cervical carcinoma) HRE-bla reporter, beta-lactamase ratio, CoCl2, 17 h; activation: active compounds read high
Method in brief: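 A beta-lactamase reporter under hypoxia response element control in ME-180 cells served as the system. Compound titrations plus EC50 CoCl2 ran 17 h at 37 degrees Celsius; AC50 values were fitted from %Activity.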

Sequence of Lysosomal acid glucosylceramidase (Homo sapiens) (P04062 whole entry, looked up): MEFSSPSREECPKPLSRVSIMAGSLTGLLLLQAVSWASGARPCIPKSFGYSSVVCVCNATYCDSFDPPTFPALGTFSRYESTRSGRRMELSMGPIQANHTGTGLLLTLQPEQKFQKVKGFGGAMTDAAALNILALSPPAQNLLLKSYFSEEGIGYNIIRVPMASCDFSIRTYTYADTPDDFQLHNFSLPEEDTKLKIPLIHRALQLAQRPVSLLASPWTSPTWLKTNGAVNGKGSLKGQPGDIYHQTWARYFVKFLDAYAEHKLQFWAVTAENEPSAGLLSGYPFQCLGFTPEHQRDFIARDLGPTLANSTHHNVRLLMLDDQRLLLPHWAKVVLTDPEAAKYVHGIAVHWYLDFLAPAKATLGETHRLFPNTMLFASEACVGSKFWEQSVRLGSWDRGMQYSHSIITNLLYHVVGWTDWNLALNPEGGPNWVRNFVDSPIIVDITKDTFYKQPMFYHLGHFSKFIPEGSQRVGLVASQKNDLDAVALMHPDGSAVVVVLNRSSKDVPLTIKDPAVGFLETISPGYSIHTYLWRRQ
Sequence of Ubiquitin carboxyl-terminal hydrolase 1 (Homo sapiens) (O94782 whole entry, looked up): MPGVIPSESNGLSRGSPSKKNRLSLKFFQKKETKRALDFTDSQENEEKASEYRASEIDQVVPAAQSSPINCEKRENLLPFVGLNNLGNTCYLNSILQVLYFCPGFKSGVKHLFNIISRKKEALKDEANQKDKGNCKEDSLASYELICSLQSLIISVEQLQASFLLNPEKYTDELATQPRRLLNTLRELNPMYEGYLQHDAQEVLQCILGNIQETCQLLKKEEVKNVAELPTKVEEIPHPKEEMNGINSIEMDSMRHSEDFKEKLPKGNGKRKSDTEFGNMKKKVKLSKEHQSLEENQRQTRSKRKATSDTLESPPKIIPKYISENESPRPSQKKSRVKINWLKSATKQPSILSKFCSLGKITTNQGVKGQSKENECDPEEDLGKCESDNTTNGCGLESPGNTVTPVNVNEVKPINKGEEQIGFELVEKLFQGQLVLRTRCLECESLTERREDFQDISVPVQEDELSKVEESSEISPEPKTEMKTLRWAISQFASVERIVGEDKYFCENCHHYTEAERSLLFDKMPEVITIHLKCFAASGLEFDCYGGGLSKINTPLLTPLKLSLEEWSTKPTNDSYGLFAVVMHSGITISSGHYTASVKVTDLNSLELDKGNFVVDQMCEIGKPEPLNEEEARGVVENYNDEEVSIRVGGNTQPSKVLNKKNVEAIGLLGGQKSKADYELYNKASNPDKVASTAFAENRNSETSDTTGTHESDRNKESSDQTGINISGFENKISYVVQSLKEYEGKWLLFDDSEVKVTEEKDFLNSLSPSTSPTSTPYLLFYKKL
Sequence of 3',5'-cyclic-AMP phosphodiesterase 4B (Homo sapiens) (Q07343 whole entry, looked up): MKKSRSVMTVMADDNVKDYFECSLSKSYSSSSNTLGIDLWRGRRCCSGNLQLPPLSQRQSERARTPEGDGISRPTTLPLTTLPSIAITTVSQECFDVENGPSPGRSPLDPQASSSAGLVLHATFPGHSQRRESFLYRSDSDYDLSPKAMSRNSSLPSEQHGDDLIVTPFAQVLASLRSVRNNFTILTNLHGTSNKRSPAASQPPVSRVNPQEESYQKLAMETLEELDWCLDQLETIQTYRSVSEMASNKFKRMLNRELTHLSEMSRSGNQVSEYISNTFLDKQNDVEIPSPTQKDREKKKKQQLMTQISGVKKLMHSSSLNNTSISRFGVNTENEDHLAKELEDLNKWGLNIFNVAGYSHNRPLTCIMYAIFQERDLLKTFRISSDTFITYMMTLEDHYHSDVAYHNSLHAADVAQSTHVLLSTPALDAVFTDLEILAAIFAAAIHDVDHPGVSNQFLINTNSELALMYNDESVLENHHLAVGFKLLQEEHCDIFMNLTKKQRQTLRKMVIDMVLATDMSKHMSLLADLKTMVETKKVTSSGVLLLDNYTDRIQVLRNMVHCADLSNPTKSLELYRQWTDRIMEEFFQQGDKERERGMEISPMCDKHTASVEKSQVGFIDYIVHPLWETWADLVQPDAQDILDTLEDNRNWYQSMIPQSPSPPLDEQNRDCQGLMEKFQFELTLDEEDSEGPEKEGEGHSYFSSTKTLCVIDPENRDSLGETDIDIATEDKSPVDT
Sequence of Dual specificity protein kinase CLK4 (Homo sapiens) (Q9HAZ1 whole entry, looked up): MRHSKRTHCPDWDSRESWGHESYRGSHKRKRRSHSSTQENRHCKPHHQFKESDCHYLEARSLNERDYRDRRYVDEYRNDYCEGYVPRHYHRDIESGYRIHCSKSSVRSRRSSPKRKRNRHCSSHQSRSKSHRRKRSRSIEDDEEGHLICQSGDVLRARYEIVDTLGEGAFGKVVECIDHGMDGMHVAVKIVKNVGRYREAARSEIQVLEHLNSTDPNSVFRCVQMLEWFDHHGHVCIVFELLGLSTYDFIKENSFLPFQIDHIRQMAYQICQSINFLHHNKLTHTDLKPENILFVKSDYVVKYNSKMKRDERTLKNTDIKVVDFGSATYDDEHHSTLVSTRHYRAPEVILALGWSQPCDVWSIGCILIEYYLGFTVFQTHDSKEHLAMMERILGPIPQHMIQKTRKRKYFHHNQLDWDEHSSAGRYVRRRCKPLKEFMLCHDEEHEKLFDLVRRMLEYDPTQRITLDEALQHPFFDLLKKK
Sequence of Cytochrome P450 1A2 (Homo sapiens) (P05177 whole entry, looked up): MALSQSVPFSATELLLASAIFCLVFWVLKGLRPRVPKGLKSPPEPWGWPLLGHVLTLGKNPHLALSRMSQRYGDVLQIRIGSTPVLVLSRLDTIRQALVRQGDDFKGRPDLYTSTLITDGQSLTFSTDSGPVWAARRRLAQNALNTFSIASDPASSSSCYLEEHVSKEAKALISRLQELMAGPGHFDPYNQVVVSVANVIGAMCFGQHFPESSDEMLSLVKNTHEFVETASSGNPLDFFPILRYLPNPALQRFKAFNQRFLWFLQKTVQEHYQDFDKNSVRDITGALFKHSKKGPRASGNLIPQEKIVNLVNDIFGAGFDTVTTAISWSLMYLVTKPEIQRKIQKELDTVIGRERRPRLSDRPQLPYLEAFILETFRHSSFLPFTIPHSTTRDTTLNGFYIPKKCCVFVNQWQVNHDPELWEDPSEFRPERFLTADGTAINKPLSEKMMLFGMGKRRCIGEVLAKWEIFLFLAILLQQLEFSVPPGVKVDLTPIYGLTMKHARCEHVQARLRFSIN
Sequence of Cytochrome P450 3A4 (Homo sapiens) (P08684 whole entry, looked up): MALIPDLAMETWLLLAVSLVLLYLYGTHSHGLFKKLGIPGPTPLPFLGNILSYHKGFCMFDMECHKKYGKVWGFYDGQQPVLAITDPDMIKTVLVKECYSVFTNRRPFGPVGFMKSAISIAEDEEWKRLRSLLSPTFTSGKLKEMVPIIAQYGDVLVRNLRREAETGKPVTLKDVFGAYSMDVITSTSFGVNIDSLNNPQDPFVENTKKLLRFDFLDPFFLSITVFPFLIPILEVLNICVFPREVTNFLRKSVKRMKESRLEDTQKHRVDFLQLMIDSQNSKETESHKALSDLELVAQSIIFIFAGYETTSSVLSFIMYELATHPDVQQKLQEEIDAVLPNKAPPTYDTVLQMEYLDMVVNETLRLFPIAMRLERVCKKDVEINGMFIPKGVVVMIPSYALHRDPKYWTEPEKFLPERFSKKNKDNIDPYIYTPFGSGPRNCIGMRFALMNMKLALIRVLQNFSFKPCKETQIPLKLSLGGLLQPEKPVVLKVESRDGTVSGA
Sequence of Glucocorticoid receptor (Homo sapiens) (P04150 whole entry, looked up, the tested form may be a part): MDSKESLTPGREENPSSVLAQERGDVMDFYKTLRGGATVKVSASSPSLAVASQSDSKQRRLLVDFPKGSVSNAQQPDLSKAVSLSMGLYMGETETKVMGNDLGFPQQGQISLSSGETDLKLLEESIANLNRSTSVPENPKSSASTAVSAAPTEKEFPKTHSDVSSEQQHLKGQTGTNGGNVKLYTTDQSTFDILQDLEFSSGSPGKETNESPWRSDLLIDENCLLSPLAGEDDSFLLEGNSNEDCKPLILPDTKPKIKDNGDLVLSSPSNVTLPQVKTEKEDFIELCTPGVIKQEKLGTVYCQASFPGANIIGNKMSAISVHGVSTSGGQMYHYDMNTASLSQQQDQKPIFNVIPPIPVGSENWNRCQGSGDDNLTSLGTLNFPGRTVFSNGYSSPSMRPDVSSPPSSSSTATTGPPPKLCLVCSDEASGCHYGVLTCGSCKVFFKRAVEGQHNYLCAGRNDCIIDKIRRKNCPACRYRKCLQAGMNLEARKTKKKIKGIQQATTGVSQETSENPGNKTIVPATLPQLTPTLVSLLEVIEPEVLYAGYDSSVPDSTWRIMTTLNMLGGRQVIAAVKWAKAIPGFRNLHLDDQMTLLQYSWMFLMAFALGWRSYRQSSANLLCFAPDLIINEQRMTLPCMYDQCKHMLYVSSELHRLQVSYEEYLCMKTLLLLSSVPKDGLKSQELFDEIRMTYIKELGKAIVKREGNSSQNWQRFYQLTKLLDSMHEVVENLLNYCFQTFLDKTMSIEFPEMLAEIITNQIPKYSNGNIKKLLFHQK
Sequence of Cytochrome P450 2C19 (Homo sapiens) (P33261 whole entry, looked up): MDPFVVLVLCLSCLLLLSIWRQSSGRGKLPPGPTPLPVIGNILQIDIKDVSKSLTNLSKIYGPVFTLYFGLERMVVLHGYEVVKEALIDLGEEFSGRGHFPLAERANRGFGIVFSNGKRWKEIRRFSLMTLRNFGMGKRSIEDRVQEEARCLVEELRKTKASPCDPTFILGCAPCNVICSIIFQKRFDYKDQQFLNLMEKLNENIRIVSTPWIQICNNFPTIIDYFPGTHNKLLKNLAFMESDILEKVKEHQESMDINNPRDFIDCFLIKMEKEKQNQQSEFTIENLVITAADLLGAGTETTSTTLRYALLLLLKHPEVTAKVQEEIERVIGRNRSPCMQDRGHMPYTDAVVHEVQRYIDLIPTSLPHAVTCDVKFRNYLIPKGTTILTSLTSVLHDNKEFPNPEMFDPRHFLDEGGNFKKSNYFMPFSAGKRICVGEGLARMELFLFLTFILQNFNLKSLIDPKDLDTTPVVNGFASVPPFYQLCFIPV

CCNc1ncc2nc(-c3ccc(F)cc3)c(=O)n(-c3ccc(OC)cc3)c2n1
active: Potency [3] 6.31 µM
inactive: Potency [1] > 11.4 µM | activity change, negative = inhibition [2] -1.24% | activity, negative = inhibition [4] 20.4% | Potency [5] > 9.22 µM | Potency [6] > 46 µM | Potency [7] | Potency [8] | Potency [9] | Potency [10] | Potency [11] | Potency [12] | outcome [13]

COc1ncc2nc(-c3cccs3)c(=O)n(Cc3cccs3)c2n1
inactive: Potency [1] > 11.4 µM | activity change, negative = inhibition [2] 5.34% | activity change, negative = inhibition [14] 5.36% | activity, negative = inhibition [4] -1.88% | Potency [5] > 9.22 µM | Potency [6] > 46 µM | Potency [7] | Potency [9] | Potency [10] | Potency [11] | Potency [12] | outcome [13]

COc1ncc2nc(-c3ccccc3)c(=O)n(C3CC3)c2n1
inactive: Potency [1] > 11.4 µM | activity change, negative = inhibition [2] -10.7% | activity change, negative = inhibition [14] 7.49% | activity, negative = inhibition [4] -13.4% | Potency [5] > 9.22 µM | Potency [6] > 46 µM | Potency [7] | Potency [15] | Potency [9] | Potency [10] | Potency [11] | Potency [12] | outcome [13]

Cc1noc(C)c1-c1ccc2ncnc(NCc3cccs3)c2c1
inactive: Potency [1] > 11.4 µM | activity change, negative = inhibition [2] 20.1% | Potency [5] > 46 µM | Potency [6] > 46 µM | Potency [7] | Potency [8] | outcome [13]
active: Potency [3] 0.398 µM | Potency [16] 1.26 µM | Potency [9] 0.501 µM | Potency [10] 0.447 µM | Potency [11] 0.158 µM

Cc1cnc(CNc2cc(-c3ccc4c(c3)OCO4)ncn2)cn1
inactive: Potency [1] > 11.4 µM | activity change, negative = inhibition [2] -3.49% | activity change, negative = inhibition [14] 7.15% | activity, negative = inhibition [4] -3.34% | Potency [5] > 46 µM | Potency [6] > 46 µM | Potency [7] | Potency [15] | Potency [12] | outcome [13]
active: Potency [9] 3.98 µM | Potency [10] 3.55 µM | Potency [11] 12.6 µM

CN(Cc1ccco1)c1ccnc(-c2cccc(C#N)c2)n1
active: Potency [3] 0.398 µM | Potency [9] 14.1 µM | Potency [10] 15.8 µM | Potency [11] 14.1 µM
inactive: Potency [1] > 11.4 µM | activity change, negative = inhibition [2] -18.2% | activity, negative = inhibition [4] 2.59% | Potency [5] > 46 µM | Potency [6] > 46 µM | Potency [7] | Potency [15] | Potency [8] | Potency [12] | outcome [13]

CN(C)c1ncc2nc(-c3ccc(Cl)cc3)c(=O)n(Cc3ccc(F)cc3)c2n1
inactive: Potency [1] > 11.4 µM | Potency [5] > 9.22 µM | Potency [6] > 46 µM | Potency [7] | Potency [15] | Potency [17] | Potency [9] | Potency [10] | Potency [11] | outcome [13]
active: activity change, negative = inhibition [2] 115% [activator] | Potency [3] 5.01 µM | activity change, negative = inhibition [14] 137% [activator] | Potency [18] 1.26 µM
